Casp6 inh = human caspase-6 inhibitors, primary screen, biochemical, VEID-R110 fluorescence, single point, set 2. P55212. purified caspase-6, Z-VEID-R110 cleavage fluorescence. inhibition, % at 12.5 µM. hit rate 0.53% among 350,000;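 active means mean inhibition across replicates at least about 35%, with every replicate also reaching that limit, limit read from the data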
Ecoli rRNA inh = reduced GFP signal of wild-type E. coli, primary screen, bacterial rRNA inhibitor project, GFP/RFP fluorescence, OD600, single point. E. coli WT GFP vs humanized-ribosome RFP mutants, 24 h; stronger effect = lower value; DMSO median 0, no signal -100. GFP signal change (wild-type ribosome), % (no concentration beside the values). hit rate 1.6% among 350,000. AID 720706, 2013;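 active means significant combined selectivity score with lowered wild-type GFP, culture density cut under 30%, mutant RFP and density less affected; inactive means any of these conditions unmet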
NSD2 HMT inh = NSD2 histone methyltransferase inhibitors, primary screen, biochemical, AlphaScreen, single concentration, set 2; Histone-lysine N-methyltransferase NSD2 (Homo sapiens), O96028; NSD2 peptide methylation, 120 min; inhibition, % at 12.5 µM; hit rate 0.54% among 310,000; AID 743445, 2014; in the data active means inhibition above about 50%
RAD52 anneal inh = RAD52 DNA annealing inhibitors, primary screen, biochemical, FRET, single point, set 2 | DNA repair protein RAD52 homolog (Homo sapiens), P43351 | recombinant RAD52 DNA annealing, FRET fluorescence | inhibition, % at 18.7 µM | hit rate 0.46% among 360,000;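 active means every replicate showing at least 50% inhibition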
Target sequence (P43351 whole entry, looked up): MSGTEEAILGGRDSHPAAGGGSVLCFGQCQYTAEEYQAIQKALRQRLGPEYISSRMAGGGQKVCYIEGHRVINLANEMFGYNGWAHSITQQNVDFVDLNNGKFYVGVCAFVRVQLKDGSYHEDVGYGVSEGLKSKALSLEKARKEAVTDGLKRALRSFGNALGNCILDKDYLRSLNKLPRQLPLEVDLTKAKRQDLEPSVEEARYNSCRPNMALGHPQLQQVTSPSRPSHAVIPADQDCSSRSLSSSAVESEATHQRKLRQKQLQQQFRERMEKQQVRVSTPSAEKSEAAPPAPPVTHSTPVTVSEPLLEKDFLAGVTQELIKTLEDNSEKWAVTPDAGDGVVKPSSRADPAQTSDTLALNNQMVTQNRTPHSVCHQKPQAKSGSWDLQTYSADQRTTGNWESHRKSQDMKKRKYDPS
AF4-AF9 inh = inhibitors of AF4 peptide binding to AF9, primary screen, biochemical, AlphaScreen, biotin-AF4 peptide, FLAG-AF9, single point; inhibition, % at 10 µM; hit rate 0.47% among 350,000; Protein AF-9 (Homo sapiens), P42568;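 active means every replicate reaching a set inhibition limit, whatever the replicate mean, cut at about 25% in these data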
A number is an active result; – = inactive; · = no result given; ! = a repeat was not active. Rows were chosen to be rich in hits. Some 2.5% of all compounds tested hit in one or more screens of this group.

SMILES	Casp6 inh	Ecoli rRNA inh	NSD2 HMT inh	RAD52 anneal inh	AF4-AF9 inh
COP(=O)(OC)C(Nc1ccccc1)c1ccccc1 (stereo unspecified)	–	–	–	–	–
O=C(O)[C@H]1[C@H](CO)[C@H]2Cn3c(ccc(-c4ccncc4)c3=O)[C@@H]1N2C(=O)C1CCC1	–	–	·	–	–
NCCc1c(Cc2ccccc2)[nH]c2ccccc12	–	-20	–	–	–
C=C1C(=O)OC2CC(C)C3C=CC(=O)C3(C)C(O)C12 (stereo unspecified)	·	·	–	·	·
CC(C)NC(=O)N1C[C@@H]2C(c3ccccc3)[C@H](C1)N2CC1CC1 (stereo partly specified)	·	–	·	·	·
O=[N+]([O-])c1ccc(O)c([N+](=O)[O-])c1	–	–	·	–	–
COc1ccc(N2C(=O)/C(=C/c3ccc(C)o3)C(=O)NC2=S)cc1	40	–	–	–	–
C=CCN1C(=O)/C(=C/c2ccc(Br)s2)C(=O)NC1=S	53	–	–	–	–
C=CCN1[C@@H]2CN(C(C)=O)C[C@H]1C2c1ccccc1 (stereo partly specified)	·	–	·	·	·
O=C1C(=O)c2cccc3cccc1c23	–	–	–	–	–
COC(=O)[C@@H]1[C@@H](CO)[C@@H]2Cn3c(ccc(-c4cccnc4)c3=O)[C@H]1N2S(=O)(=O)c1ccccc1C	–	–	·	–	–
O=c1c2ccccc2nc(/C=C\c2ccccc2[N+](=O)[O-])n1-c1ccccc1O	–	-29	·	–	–
C[C@H](CO)N1C[C@H](C)[C@@H](CN(C)C(=O)Oc2ccccc2)OCc2ccccc2-c2c(n(C)c3ccccc23)C1=O	·	–	·	·	·
CC[C@H](C)[C@@H]1NC(=O)CNC(=O)c2csc(n2)[C@H](C(C)(C)O)OC(=O)C(C)(C)[C@H](CCCC(C)(Cl)Cl)OC(=O)c2csc1n2	40	–	·	–	–
COC(=O)[C@@H]1[C@@H](CO)[C@@H]2Cn3c(ccc(-c4ccc(F)cc4)c3=O)[C@H]1N2Cc1ccccc1	–	–	·	–	–
C=CCN1C(=O)/C(=C\c2ccc(N3CCOCC3)o2)C(=O)NC1=S	–	–	–	–	–
O=P(Nc1cccnc1)(Oc1ccccc1Cl)Oc1ccccc1Cl	–	-33	–	–	–
Clc1cccc(Cl)c1NC1=NCCS1	–	–	–	–	–
Cc1ccc(/C=C2\C(=O)NC(=S)N(c3cccc(F)c3)C2=O)o1	48	–	·	–	–
CN1C[C@@H]2N[C@H](C1)C2c1ccc(Br)cc1 (stereo partly specified)	·	–	·	·	·
O=C1CC=C2C3CC4N(CCC45c4cc(O)c(O)cc4N1C25)CC3=CCBr (stereo unspecified)	–	–	107	–	–
COc1ccc(C(CC(=O)c2ccc3c(c2)OCO3)c2c(O)c3ccccc3oc2=O)cc1OC (stereo unspecified)	–	-30	–	–	–
C/C=C/c1ccc(C2[C@@H]3CN(C(=O)C4CC4)C[C@H]2N3)cc1 (stereo partly specified)	–	–	·	–	–
O=c1c2ccccc2nc(/C=C/c2ccccc2F)n1-c1ccccc1O	–	-24	–	–	–
C/C=C/c1ccc(C2[C@@H]3CN(C(=O)CN(C)C)C[C@H]2N3)cc1 (stereo partly specified)	–	–	·	58!	–
SMILES	Casp6 inh	Ecoli rRNA inh	NSD2 HMT inh	RAD52 anneal inh	AF4-AF9 inh
c1ccc2c(c1)Sc1ccccc1N2CC1CN2CCC1CC2 (stereo unspecified)	–	–	·	–	27
Cc1ccsc1/C=C1\C(=O)NC(=S)N(C)C1=O	–	–	–	–	–
O=c1c2ccccc2nc(/C=C/c2ccccc2O)n1-c1ccccc1O	–	–	–	–	–
COc1ccc(/C=C2\C(=O)NC(=S)N(C)C2=O)cc1C	46	–	·	–	–
CCN(CC)c1ccc(CN2CC=C(c3ccc(F)cc3)CC2)cc1	·	·	54	·	·
O=C1NC(=O)C(=Cc2ccc(Sc3ccccc3)o2)C(=O)N1	–	·	–	–	–
Clc1cc(Cl)cc(NC2=NCCS2)c1	–	-26	–	–	–
Cc1nc2ccccc2c(=O)n1-c1ccccc1[N+](=O)[O-]	–	–	–	–	–
O=C1NC(=O)N(c2ccc(Cl)cc2)C(=O)/C1=C\c1ccc(Sc2nc3ccccc3[nH]2)o1	69	–	–	–	–
N#Cc1cccc(-c2ccc([C@H]3[C@H]4CN(C(=O)Cc5cccnc5)CCCCN4[C@H]3CO)cc2)c1	–	–	·	–	–
COc1ccc(-n2c(/C=C/c3ccc(O)c(O)c3)nc3ccccc3c2=O)cc1	–	-21	–	–	–
O=C1C(=O)c2ccccc2-c2ccccc21	54	·	·	–	–
[O-]c1ccccc1-[n+]1c(-c2ccccc2)cc(-c2ccccc2)cc1-c1ccccc1	–	–	·	61	–
COc1ccc(CN2CC=C(c3ccc(F)cc3)CC2)cc1Br	–	–	–	–	–
COc1ccc2[nH]c(C)c(CCNCc3cn(C)c4ccccc34)c2c1	–	–	–	–	51
COC(=O)C1=C(C(=O)OC)SC2(S1)C(C(=O)OC)=C(C(=O)OC)Sc1c2ssc1=O	–	-23	·	–	–
C=C1C(=O)O[C@H]2C[C@@H](C)[C@@H]3C=CC(=O)[C@@]3(C)C[C@H]12	74	–	·	–	–
O=C(Cc1ccccc1)N1CCCCN2[C@@H](CO)[C@@H](c3ccc(-c4ccccc4)cc3)[C@@H]2C1	–	–	·	–	–
COc1cccc(-c2ccc([C@H]3[C@@H](CO)N4CCCCN(C(=O)Cc5ccncc5)C[C@H]34)cc2)c1	–	–	·	–	–
O=C(O)c1ccc([N+](=O)[O-])c([N+](=O)[O-])c1	41	–	–	–	–
O=C(Cc1ccccc1)N1CCCCN2[C@@H](CO)[C@H](c3ccc(C#CC4(O)CCCC4)cc3)[C@@H]2C1	–	–	·	–	–
CC12CCC3C(CC=C4CC(O)CCC43C)C1C/C(=C\N1CCCC1)C2=O (stereo unspecified)	·	·	–	·	·
COC(=O)[C@H]1[C@H](CO)[C@H]2Cn3c(ccc(-c4ccc(F)cc4)c3=O)[C@@H]1N2Cc1ccccc1	–	–	·	–	–
O=C(NCC1=C(c2cccc3ccccc23)C[C@@H]2CC[C@H]1N2Cc1ccco1)c1ccc([N+](=O)[O-])cc1	–	–	·	–	25
Cc1c(CCN)ccc2c1[nH]c1ccccc12	–	–	–	–	–
COc1cc(/C=C2\C[C@H]3[C@@H]4CC=C5C[C@@H](N6CCCC6)CC[C@]5(C)[C@H]4CC[C@]3(C)[C@H]2O)cc(OC)c1OC	–	-21	–	–	–
CC(C)OP(=O)(OC(C)C)C(NCc1ccccc1)c1ccccc1 (stereo unspecified)	–	-20	–	–	–

Source: PubChem BioAssay
